Source: PubChem
Shown are actives, neighbours in structure and some others; about 1.4% of the full set was active somewhere.
TrxR1 inh: qHTS Assay for Inhibitors of Mammalian Selenoprotein Thioredoxin Reductase 1 (TrxR1): qHTS | Thioredoxin reductase 1, cytoplasmic (Rattus norvegicus), O89049 | recombinant rTrxR1, NADPH fluorescence consumption, selenite substrate | Potency, µM (titrated, usually from 114 µM), usual class: inhibitors | actives 1% (n = 390,000) | AID 588453, 2011; further: nearly all actives have a fitted effect of over 65% in size
Target sequence (O89049 whole entry, looked up): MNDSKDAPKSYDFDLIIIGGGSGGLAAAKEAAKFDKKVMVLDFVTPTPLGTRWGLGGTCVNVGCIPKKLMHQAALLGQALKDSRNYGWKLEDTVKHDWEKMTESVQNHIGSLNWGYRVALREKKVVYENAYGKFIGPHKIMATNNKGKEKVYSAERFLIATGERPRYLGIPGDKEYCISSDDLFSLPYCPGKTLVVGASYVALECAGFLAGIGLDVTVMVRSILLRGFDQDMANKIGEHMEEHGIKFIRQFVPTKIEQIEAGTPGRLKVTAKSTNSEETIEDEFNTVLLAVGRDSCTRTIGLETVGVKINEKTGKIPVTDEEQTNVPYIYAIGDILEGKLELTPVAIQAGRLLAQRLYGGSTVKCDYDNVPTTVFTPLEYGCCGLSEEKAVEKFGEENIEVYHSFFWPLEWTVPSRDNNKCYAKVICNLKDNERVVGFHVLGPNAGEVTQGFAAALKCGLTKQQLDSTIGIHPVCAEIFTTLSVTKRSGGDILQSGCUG
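Rat TrxR1 (90 nM in the dispensed reagent) was pre-reduced with 400 uM NADPH for 5 min at room temperature, then incubated with compound for 15 min. After 400 uM selenite was added, NADPH fluorescence (Ex 340/Em 450 nm) was followed for 8 min.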
GLS inhibitor: qHTS for Inhibitors of Glutaminase (GLS) | Potency, µM (top dose mostly 45.5 µM), usual class: inhibitors | actives 0.21% (n = 410,000) | GLS enzymatic activity, qHTS titration
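hKGA in 45 mM KH2PO4 pH 8.2, 0.02% Tween-20 with pin-transferred compounds; 1 mM L-glutamine (stock) plus glutamate oxidase/HRP/Amplex Red coupling added. Fluorescence read initially and after 30 min at RT.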
mIDH1 inhibitor: qHTS for Inhibitors of mutant isocitrate dehydrogenase 1 (IDH1): qHTS; Isocitrate dehydrogenase [NADP] cytoplasmic (Homo sapiens), O75874; IDH1-R132H enzyme, NADPH consumption, diaphorase/resazurin fluorescence; Potency, µM (series often up to 76.6 µM), usual class: inhibitors; actives 0.093% (n = 390,000); further: nearly all actives have a fitted effect of over 65% in size
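IDH1-R132H (0.5 ug/mL dispensed) in pH 7.5 Tris buffer was preincubated 30 min with compound, then given a substrate mix of 0.016 mM NADPH and 2 mM alpha-KG for 80 min at room temperature; remaining NADPH was read by diaphorase/resazurin fluorescence.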
LDHA inh: qHTS assay for inhibitors of human lactate dehydrogenase. activity change, % (values are at about 110 or 230 µM). purified LDHA, NADH/diaphorase-resazurin fluorescence; stronger effect = lower value. actives 0.15% (n = 480,000). AID 1347041, 2019. L-lactate dehydrogenase A chain (Homo sapiens), P00338; in the data active means activity change below about -30%; inconclusive means mostly about -25% to -30%
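Enzyme activity of human lactate dehydrogenase 5 (2 nM; 0.06 mM NADH, 0.2 mM pyruvate, 5 min, RT) is measured via a resazurin/diaphorase fluorescence readout of residual NADH.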
TrxR1 substrate: qHTS Assay for Substrates of Mammalian Selenoprotein Thioredoxin Reductase 1 (TrxR1): qHTS | Potency, µM (highest dose often 114 µM) | actives 0.01% (n = 390,000) | AID 588456, 2011 | purified TrxR1 substrate turnover, NADPH consumption readout | Thioredoxin reductase 1, cytoplasmic (Rattus norvegicus), O89049; further: nearly all actives have a fitted effect of over 50% in size
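Rat TrxR1, dispensed at 90 nM, was prereduced with 400 uM NADPH (final) for 5 min at ~22 deg C, then incubated with compound 15 min before 400 uM selenite. A first-read NADPH fluorescence drop versus no-compound background flagged substrates.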
PKM2 act: qHTS Assay for Activators of Human Muscle isoform 2 Pyruvate Kinase; purified PKM2, Kinase-Glo ATP luminescence, activation; response scale: 0% is enzyme alone, no compound; Potency, µM (titrated, usually from 57.5 µM), actives largely listed as activators; actives 0.34% (n = 260,000); AID 1631, 2009; further: nearly all actives have a fitted effect of over 55% in size
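hPK-M2, >95% pure; 0.1 mM ADP / 0.5 mM PEP final; imidazole pH7.2 buffer w/ 7 mM MgCl2, 50 mM KCl; 1 h RT; Kinase-Glo lum. Intermediate enzyme activity for dual inhibitor/activator qHTS.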
Of the large screens only hits and unclear results are named; the others gave an inactive call. Unless noted, the call rests on the fitted dose curve; in most records, active means well fitted curve in the direction sought with a large enough effect; inconclusive means small, poorly fitted or top-dose-only effect, or another doubt; inactive means no such curve, though single readings can be large; an effect the other way counts as inactive or inconclusive.

Cc1ccccc1N1C(=O)NC(=O)/C(=C/c2ccc(N3CCOCC3)o2)C1=O	none
Cc1ccccc1N1C(=O)NC(=O)/C(=C\c2cc(Br)c(N3CCOCC3)o2)C1=O	TrxR1 inh 22.4µM
Oc1ccc2c3c1OC1c4[nH]c5ccccc5c4C[C@@]4(O)C(C2)N(CC2CC2)CC[C@]314 (stereo partly drawn)	none (no result: PKM2 act)
c1ccc(CCNC2CCCCCCC2)cc1	none (no result: TrxR1 inh, GLS inhibitor, mIDH1 inhibitor, TrxR1 substrate, PKM2 act)
Nc1ccc2ccc3cccc[n+]3c2c1	TrxR1 inh 70.8µM
CCOC(=O)c1c(C)n(Cc2ccc(F)cc2)c2ccc(O)cc12	PKM2 act 11.2µM
CCN(CC)P(=O)(NC(=O)C(Cl)(Cl)Cl)N(CC)CC.[Cl-].[Cl-].[Cl-].[Nd+3]	LDHA inh -49.0
CNC(=O)Oc1ccc(-c2cn3cc(Cl)ccc3n2)cc1	TrxR1 inh 22.4µM
O=C(CCN1CCN(c2ccccc2)CC1)c1ccc(Br)cc1	TrxR1 inh 3.98µM (no result: PKM2 act)
O=C1NC(=O)N(c2cccc(Br)c2)C(=O)/C1=C/c1ccsc1	TrxR1 inh 44.7µM
O=C1NC(=O)N(c2ccccc2)C(=O)/C1=C\c1ccc([N+](=O)[O-])o1	none (no result: TrxR1 inh, GLS inhibitor, mIDH1 inhibitor, LDHA inh, TrxR1 substrate)
CN(C)C(=O)Oc1ccc2c(=O)c(-c3ccccc3)coc2c1	none (no result: TrxR1 inh, GLS inhibitor, mIDH1 inhibitor, TrxR1 substrate, PKM2 act)
O=C(O)c1ccccc1-c1ccc(C=C2C(=O)N(c3ccccc3)C(=S)N(c3ccccc3)C2=O)o1	TrxR1 inh 8.91µM, GLS inhibitor 8.91µM
CN(C)c1ccc(C=C2C(=O)NC(=S)NC2=O)cc1[N+](=O)[O-]	TrxR1 inh 3.98µM
CN1C(=O)NC(c2cccc(O)c2)C(C(=O)c2cccs2)C1(O)C(F)(F)F (stereo not drawn)	TrxR1 inh 31.6µM
COc1ccc(C=C2C(=O)NC(=S)NC2=O)cc1	TrxR1 inh 2.82µM (no result: PKM2 act)
CCOC(=O)N1C(C)CN(/[N+]([O-])=N/Oc2ccc([N+](=O)[O-])cc2[N+](=O)[O-])CC1C (stereo not drawn)	TrxR1 inh 25.1µM (no result: GLS inhibitor, mIDH1 inhibitor, LDHA inh, PKM2 act)
O=C1/C(=C/c2ccccc2)C[C@@]2(O)[C@H]3Cc4ccc(O)c5c4[C@@]2(CCN3CC2CC2)C1O5 (stereo partly drawn)	TrxR1 inh 35.5µM (no result: PKM2 act)
COc1ccc(OCCOc2cccc(C=C3C(=O)NC(=O)NC3=O)c2)cc1	none (no result: TrxR1 inh, GLS inhibitor, mIDH1 inhibitor, LDHA inh, TrxR1 substrate)
O=C1NC(=S)NC(=O)C1=Cc1ccc(OCc2ccccc2)cc1	TrxR1 inh 7.94µM, LDHA inh inconclusive (no result: PKM2 act)
CN(C)C(=O)Oc1ccc2cc(-c3ccccc3)c(=O)oc2c1	none (no result: TrxR1 inh, GLS inhibitor, mIDH1 inhibitor, TrxR1 substrate, PKM2 act)
CN(C)c1ccc(C2CC2N)cc1 (stereo not drawn)	none (no result: TrxR1 inh, GLS inhibitor, mIDH1 inhibitor, TrxR1 substrate, PKM2 act)
O=C1NC(=O)N(Cc2cccs2)C(=O)/C1=C/c1ccc(N2CCOCC2)cc1	TrxR1 inh inconclusive, LDHA inh -46.3
N#Cc1ccc(CN2CCC(c3c[nH]c4ccccc34)CC2)cc1	none (no result: TrxR1 inh, GLS inhibitor, mIDH1 inhibitor, TrxR1 substrate, PKM2 act)
O=C1NC(=O)N(c2ccc(Br)cc2)C(=O)/C1=C/c1ccsc1	TrxR1 inh inconclusive
CC(=NCc1ccc2c(c1)OCO2)c1c(O)n(Cc2ccccc2)c(=O)[nH]c1=O	PKM2 act 25.1µM
CC(Cc1ccc(O)cc1)NCC(O)c1ccc(O)c(O)c1 (stereo not drawn)	GLS inhibitor inconclusive (no result: TrxR1 inh, TrxR1 substrate, PKM2 act)
COc1ccc(CNCCc2cccc(Cl)c2)cc1	none (no result: TrxR1 inh, GLS inhibitor, mIDH1 inhibitor, TrxR1 substrate, PKM2 act)
CC(N)[C@H](O)c1ccc(O)c(O)c1 (stereo partly drawn)	TrxR1 inh 17.8µM (no result: GLS inhibitor, mIDH1 inhibitor, PKM2 act)
C=CCn1c(O)c(C(C)=NCc2ccc3c(c2)OCO3)c(=O)[nH]c1=O	none
Cc1ccc2c(c1)C(SCC(=O)Nc1ccccc1C(=O)O)c1ccccc1O2 (stereo not drawn)	none (no result: TrxR1 inh, GLS inhibitor, mIDH1 inhibitor, TrxR1 substrate, PKM2 act)
